Source: PubChem BioAssay (NCATS)
Values joined by “and” are separate entries in the source; they are usually repeats but may differ in a detail not shown here. Equal values may be shown once. Records with an inconclusive call do not appear. Active and inactive are the calls of the source. Calls come from the whole dose curve; as a rule, active = well fitted cell-killing curve with a large enough effect; inconclusive = small, poorly fitted or top-dose-only effect; inactive = flat fitted curve, though single readings scatter.

test: Cell Viability - N2a (AID 540); details: N2a mouse neuroblastoma cell viability; activity change, negative = cytotoxicity: at 92.2 µM (top of the series); note: nearly all actives have a fitted effect of over 45% in size;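 for activity change, negative = cytotoxicity: plate controls were DMSO alone for no effect and tamoxifen control for full effect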
From the text: NIH Chemical Genomics Center [NCGC]
NIH Molecular Libraries Screening Centers Network [MLSCN]
National Institutes of Environmental Health Sciences [NIEHS]
National Toxicology Program [NTP]
We have developed a 1536-well cell-based assay for quantitative high throughput screening (qHTS) against a number of cell lines to determine in vitro cytotoxicity of small molecules. This particular assay uses the N2a cell line which is derived from mouse neuroblastoma.
NCGC Assay Protocol Summary:
The CellTiter-Glo luminescent cell viability assay (Promega) is a homogeneous method to measure the number of viable cells in culture. The end point readout of this assay is based on quantitation of intracellular ATP, an indicator of metabolic activity, using the luciferase reaction. Luciferase catalyzes the oxidation of beetle Luciferin to oxyluciferin and light in the presence of ATP. The luminescent signal is proportional to amount of ATP present.
Using the CellTiter-Glo luminescent cell viability assay, the amount of cellular ATP was measured in the N2a cell line with complete culture medium following compound treatment for 40 hours. The assay was performed in opaque white Kalypsys 1536-well plates. In the screen, tamoxifen and doxorubicin were used as positive controls. Library compounds were measured for their ability to cause acute toxicity in the cell line, as reflected by a decrease in intracellular ATP levels, in a concentration-dependent manner. […] AC50 values were determined from concentration-response data modeled with the standard Hill equation.
qHTS protocol for CellTiter Glo N2a cellular assay
[Step] [Parameter] [Value] [Description]
1. Reagent; 5 uL; 1500 N2a cells/well
2. Time; 5 hr; 37 °C incubation
4. Controls; 23 nL; Tamoxifen 0.34 uM to 100 uM & Doxorubicin 0.02 nM to 100 uM
5. Time; 40 hr; 37 °C incubation
6. Reagent; 5 uL; CellTiter Glo reagent
7. Time; 20 min; Room Temperature
8. Detection; Luminescence; Viewlux plate reader
Keywords: cell viability, cytotoxicity, N2a cell line, luminescence, NTPHTS, NTPHTS_NCGC, NIEHS, EPA, DSSTox, MLSMR, MLSCN, NIH Roadmap, qHTS, NCGC
Potency is the fitted concentration of half-maximal effect.

SMILES	activity change, negative = cytotoxicity	Potency
CCc1cc(C(N)=S)ccn1	-17.2% (inactive)	–
Cc1noc(NS(=O)(=O)c2ccc(N)cc2)c1C	-3.99% (inactive)	–
Cc1cc(NS(=O)(=O)c2ccc(N)cc2)no1	-1.31% (inactive)	–
COc1ccc2cc3[n+](cc2c1OC)CCc1cc2c(cc1-3)OCO2	–	1.26 µM (active)
NC(N)=NC(N)=NCCc1ccccc1	-109% (active)	–
O=C(N[C@H](CO)[C@H](O)c1ccc([N+](=O)[O-])cc1)C(Cl)Cl	-15.7% (inactive)	–
Cc1ccnc2c1NC(=O)c1cccnc1N2C1CC1	11.5% (inactive)	–
CC1=NN(c2ccccc2)C(=O)C1	-0.342% (inactive)	–
CC(=O)Oc1ccccc1C(=O)Nc1ncc([N+](=O)[O-])s1	–	25.1 µM (active)
Cc1ncc([N+](=O)[O-])n1CCO	-15.5% (inactive)	–
CC(=O)[C@H]1CC[C@H]2[C@@H]3CCC4=CC(=O)CC[C@]4(C)[C@H]3CC[C@]12C	-96.5% (active) and -82.2% (active)	–
N=C(N)c1ccc(OCCCCCOc2ccc(C(=N)N)cc2)cc1	–	15.8 µM (active)
O=C(O)c1cc(=O)[nH]c(=O)[nH]1	7.18% (inactive)	–
CN(C)c1ccc(C(=C2C=CC(=[N+](C)C)C=C2)c2ccc(N(C)C)cc2)cc1	–	0.794 µM (active)
CC[C@H](C)C(=O)O[C@H]1C[C@@H](C)C=C2C=C[C@H](C)[C@H](CC[C@@H]3C[C@@H](O)CC(=O)O3)[C@H]21	–	2 µM (active)
Cc1nnc(NS(=O)(=O)c2ccc(N)cc2)s1	-0.134% (inactive)	–
C[C@]12C=CC(=O)C=C1CC[C@@H]1[C@@H]2C(=O)C[C@@]2(C)[C@H]1CC[C@]2(O)C(=O)CO	-6.87% (inactive)	–
NNC(=O)c1ccncc1	10.5% (inactive)	–
